# Screening results: PubChem, several laboratories
# LYPLA2 counter = LYPLA2 (human) inhibition in PME1 counter-screen | inhibition, % at 5.9 µM | recombinant LYPLA2, FP-Rh probe fluorescence polarization | AID 2177 | 320,000 tested, 0.38% active | O95372;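 active = inhibition above the screen-wide mean plus 3 SD, limit set per campaign, cut at about 26% in these data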;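 also: 0% = LYPLA2 with DMSO and 100% = wells lacking LYPLA2 enzyme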
# LANA-H2B inh = blocks KSHV LANA binding to histone H2A/H2B; Q9QR71; cell-free LANA-H2A/H2B peptide, fluorescence polarization; inhibition, % (concentration not given with the values); 320,000 tested, 0.6% active; AID 2629; in the data active = inhibition mostly above about 10%, no sharp cut-off; inactive = mostly below about 6.7%
# ZTA counter = counter-screen for EBNA-1 inhibitors: inhibitors of Epstein-Barr virus ZTA | AID 2234 | P03206 | inhibition, % at 11 µM | 320,000 tested, 0.15% active | ZTA-DNA binding, fluorescence polarization; in the data active = inhibition above about 33%
# EBNA-1 inh = blocks EBNA-1 binding to DNA | EBNA-1 DNA binding, fluorescence polarization | inhibition, % at 14.8 µM | 300,000 tested, 0.34% active | AID 1950; in the data active = inhibition above about 28%
# LYPLA1 inh = blocks human lysophospholipase 1, a PME1 counter-screen; O75608; recombinant LYPLA1, FP-Rh probe fluorescence polarization; inhibition, % at 5.9 µM; 320,000 tested, 0.16% active; AID 2174;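 active = inhibition above the mean of all tested compounds plus 3 SD, set per campaign, cut at about 14% in these data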;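 also: inhibitors block serine hydrolase probe labeling of LYPLA1 so polarization falls; 0% = enzyme with DMSO and 100% = wells lacking LYPLA1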
# ZTA inh confirm = confirmation of Epstein-Barr virus ZTA DNA binding inhibitors. 320 tested, 30% active. Zta-ZRE DNA binding, fluorescence polarization. shares compounds with ZTA counter. inhibition, % at 11.1 µM;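 active = mean inhibition across triplicate runs above the hit threshold derived for the original primary screen, cut at about 33% in these data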;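 also: 0% = Zta with DMSO and 100% = wells lacking Zta protein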
# EBNA-1 counter = EBNA-1 DNA binding inhibition, counter-screen for ZTA; shares compounds with ZTA counter; fluorescence polarization; 320 tested, under 10 active; inhibition, % at 14.8 µM; call rule not given here
# * marks the source's active call; other numbers are inactive results; · = no result given. Sampled rows, rich in hits. Any-hit rate of the full collection: about 1.4%.
SMILES,LYPLA2 counter,LANA-H2B inh,ZTA counter,EBNA-1 inh,LYPLA1 inh,ZTA inh confirm,EBNA-1 counter
COC(=O)c1ccccc1NC(=O)NCc1ccccc1,-2,-10,0,-9,-1,·,·
CCc1nn(CC(=O)N2CCN(C)CC2)c(=O)c2cccn12,2,-4,36*,2,4,-1,-8
O=C(NC(=S)NCc1cccnc1)c1ccc([N+](=O)[O-])cc1,8,-3,-17,1,2,·,·
O=C(Nc1ccc(N2CCCC2)cc1)C(Cl)c1ccccc1 (stereo unspecified),0,28*,49*,27,-1,70*,36*
CCN(CC)CCn1c(SCC(=O)Nc2ccc(F)cc2)nc2c(sc3ccccc32)c1=O,-1,2,38*,6,4,24,-6
COc1ccc(CCN(C)C2CCCN(S(=O)(=O)c3ccccc3)C2)cc1OC (stereo unspecified),·,-3,·,·,·,·,·
CC1CCCN(C(=O)COc2ccc(Nc3ccccc3)cc2)C1 (stereo unspecified),6,2,-15,-7,3,·,·
COc1ccc(N2CCN(S(=O)(=O)c3ccc(OC)cc3)CC2)cc1,2,14,99*,21,0,7,13
CCCOc1ccc(C(=O)OCC(=O)c2c(N)n(C)c(=O)n(C)c2=O)cc1OCC,5,2,3,-8,1,·,·
COc1ccc(C(=O)N(C)c2c(C)n(C)n(-c3ccccc3)c2=O)cc1OC,2,-1,82*,7,2,-10,-2
CCOC(=O)c1ccc(NC(=O)CCc2nc(-c3ccc(C)cc3)no2)cc1,-19,2,35*,8,-23,-4,-7
CC1=C/C(=C\C=C(C#N)C#N)N(C)c2ccccc21,-86,-8,21,3,-122,·,·
COc1cc(OC)cc(-c2c(C#Cc3ccsc3)c3cc(-c4ccc(C(N)=O)cc4)ccc3n2C)c1,-36,0,40*,·,-17,22,25
Cn1c(N)c(C(=O)COC(=O)c2ccccc2C(=O)c2ccccc2)c(=O)n(C)c1=O,4,-8,3,·,-1,·,·
Cc1ccc(C(=O)O)cc1N1C(=O)c2cccc3c([N+](=O)[O-])ccc(c23)C1=O,7,6,39*,9,1,35*,0
COC(=O)CNc1cc(S(=O)(=O)N2CCCCC2)ccc1Oc1ccc(C(=O)OC)cc1,-2,1,10,-9,3,·,·
C[C@@H]1C[C@H]2[C@@H]3C[C@H](F)C4=CC(=O)C=C[C@]4(C)[C@@]3(Cl)[C@@H](O)C[C@]2(C)[C@H]1C(=O)COC(=O)C(C)(C)C,-7,2,4,-7,-2,·,·
O=c1sc2ccccc2c(N2CCOCC2)c1[N+](=O)[O-],-2,3,-8,8,1,·,·
CN1CCc2c(sc(/N=C/c3c[nH]c4ccccc34)c2C(N)=O)C1,-8,-42,-2,2,-2,·,·
O=C(/C=C/c1ccccc1)Nn1c(-c2cccs2)nc2ccccc2c1=O,-2,-3,-26,4,1,·,·
CCNc1c([N+](=O)[O-])c(=O)oc2ccccc12,2,0,35*,4,-5,-9,-4
Cc1ccccc1OCCOC(=O)c1cc(S(=O)(=O)N2CCCCC2)ccc1N1CCOCC1,6,1,-3,·,1,·,·
COc1cc(NC(=O)c2ccc(OC)c([N+](=O)[O-])c2)ccc1NC(=O)c1ccco1,2,5,-10,5,-1,·,·
COc1ccc(-n2nnc3c(=O)n(CC(=O)N4CCCc5ccccc54)cnc32)cc1,-12,0,36*,15,-4,3,-8
CS(=O)(=O)N1CCN(c2ccc(NC(=O)C(c3ccccc3)c3ccccc3)cc2)CC1,1,-2,7,2,0,·,·
CC(Sc1nnnn1C1CCCC1)C(=O)Nc1cccc(S(=O)(=O)N2CCOCC2)c1 (stereo unspecified),2,0,1,·,1,·,·
CCOC(=O)NN1C(=O)c2ccccc2NC1c1ccc(N(C)C)cc1 (stereo unspecified),0,2,33*,-4,-1,6,0
COc1ccc(Cn2c(N)c(S(=O)(=O)c3cccs3)c3nc4ccccc4nc32)cc1,-5,2,35*,22,-3,6,5
